Most compounds without a hit are left out; they make up all but 6.7% or so of the library.
T cruzi growth-1 – blocks T. cruzi growth in NIH3T3 culture; actives 5.9% (n = 77,000); inhibition, % at 8.34 µM; AID 624255; T. cruzi beta-gal in NIH3T3, GalScreen luminescence, 90 h;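 active = mean inhibition above about 93%, with at least 55% of replicates each passing it, limit read from the data, passing the limit was not always enough; inconclusive = only one of those two conditions holds; inactive = neither condition holds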
Pf Dd2 inh – blocks growth of Plasmodium falciparum Dd2 parasites; P. falciparum Dd2 growth, SYBR Green, 72 h; hits give low values; activity change, % at 10 µM; actives 2.3% (n = 94,000); in the data active = activity change below about -80%; inconclusive = no clear call, values can overlap the other calls
C diff growth – inhibitors of Clostridium difficile growth; actives 0.25% (n = 86,000); Clostridium difficile clinical isolate growth, OD600, 24 h; hits give low values; growth activity, negative = inhibition, % at 16 µg/mL (by protocol);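 active = mean growth activity at or below -80% and every replicate also at or below -80%; inconclusive = mean at or below -80% but some replicate above -80%; inactive = mean growth activity above -80%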
T cruzi growth-2 – Trypanosoma cruzi proliferation inhibition. AID 651739. inhibition, % at 8.35 µM. T. cruzi beta-gal in NIH3T3, GalScreen luminescence, 90 h. actives 72% (n = 5,600). shares compounds with T cruzi growth-1;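 active = mean replicate inhibition above about 95% and at least 55% of replicates individually reaching it, limit read from the data; inconclusive = only one of the two criteria is met; inactive = neither criterion is met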
T cruzi growth-3 – inhibitors of T. cruzi proliferation. shares compounds with T cruzi growth-1. T. cruzi beta-gal in NIH3T3, GalScreen luminescence, 90 h. inhibition, % at 2.09 µM. actives 21% (n = 5,600);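 active = mean inhibition above about 95%, with at least 55% of replicates also reaching it, limit read from the data; inconclusive = meets just one of the two conditions; inactive = meets neither condition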
3T3 cytotox – kills mouse NIH/3T3 fibroblasts; actives 14% (n = 5,600); shares compounds with T cruzi growth-1; NIH/3T3 viability, CellTiter-Glo ATP luminescence, 90 h; cytotoxicity (signal decrease), % at 8.35 µM;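 active = mean signal decrease across replicates above about 35% based on untreated-well scatter, with enough replicates individually passing, limit read from the data; inconclusive = no rule stated though some were filed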
3T3 cytotox 2 – cytotoxicity in mouse NIH/3T3 fibroblasts | inhibition, % at 24.9 µM | actives 56% (n = 5,600) | shares compounds with T cruzi growth-1 | NIH/3T3 viability, CellTiter-Glo ATP luminescence, 90 h;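 active = mean loss of cell viability signal at or above a set limit, and enough replicates individually reaching it; inconclusive = meets only the mean limit or only the replicate share; inactive = meets neither condition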
Each line names hits and unclear results; the compound was inactive in the other large screens (follow-up assays come after a bar, where shown).

CN(C)C(=O)c1ccc(-c2ccc3c(c2)[C@H]2[C@H](CCN2Cc2ccc4c(c2)OCO4)[C@@H](CO)N3)cc1	none
C[C@@H]1CN([C@@H](C)CO)C(=O)c2cccc(NS(=O)(=O)c3cn(C)cn3)c2O[C@@H]1CN(C)CC1CCCCC1	none
CN1c2ccc(-c3ccc(F)cc3)cc2[C@H]2[C@H](CCN2S(=O)(=O)c2cccc(F)c2)[C@@H]1CO	none
C[C@@H]1CN([C@H](C)CO)C(=O)CCCn2cc(nn2)CO[C@@H]1CN(C)C(=O)Cc1ccccc1	none
C[C@@H]1CN([C@@H](C)CO)S(=O)(=O)c2ccc(C#Cc3ccccc3)cc2O[C@@H]1CN(C)C(=O)c1ccccn1	none
C[C@@H]1CN([C@H](C)CO)C(=O)c2cc(NC(=O)Nc3cccc4ccccc34)ccc2O[C@H]1CN(C)C(=O)Nc1ccc(C(F)(F)F)cc1	none
CCCN(C)C[C@@H]1Oc2ncc(Br)cc2C(=O)N([C@H](C)CO)C[C@H]1C	none
C[C@@H]1CN([C@H](C)CO)C(=O)c2cc(NS(=O)(=O)c3cccs3)ccc2O[C@@H](C)CCCCO[C@H]1CN(C)Cc1ccc(Cl)c(Cl)c1	T cruzi growth-1 125 | T cruzi growth-2 inactive | T cruzi growth-3 115 | 3T3 cytotox 61 | 3T3 cytotox 2 106
O=C(C[C@@H]1CC[C@H]2[C@@H](COC[C@H](O)CN2C(=O)Nc2ccc(Cl)c(Cl)c2)O1)NCc1ccncc1	T cruzi growth-1 128 | T cruzi growth-2 98 | T cruzi growth-3 inactive | 3T3 cytotox inactive | 3T3 cytotox 2 39
C[C@@H]1CN([C@H](C)CO)C(=O)Cc2cc(NC(=O)c3ccncc3)ccc2O[C@@H]1CN(C)Cc1ccc(Oc2ccccc2)cc1	none
C[C@H](CO)N1C[C@H](C)[C@H](CN(C)Cc2ccc3c(c2)OCO3)Oc2ccc(NC(=O)Nc3ccc(C(F)(F)F)cc3)cc2CC1=O	T cruzi growth-1 97 | T cruzi growth-2 109 | T cruzi growth-3 104 | 3T3 cytotox inactive | 3T3 cytotox 2 84
C[C@H]1CN([C@@H](C)CO)C(=O)c2cc(NC(=O)Nc3cccc4ccccc34)ccc2O[C@H]1CN(C)Cc1ccc2c(c1)OCO2	T cruzi growth-1 100 | T cruzi growth-2 inactive | T cruzi growth-3 inactive | 3T3 cytotox inactive | 3T3 cytotox 2 32
CN1C(=O)c2cc(NC(=O)c3ccc(F)c(F)c3)ccc2OC[C@H]2O[C@@H](CC(=O)Nc3ccc4c(c3)COC4)CC[C@@H]21	none
C[C@H](CO)N1C[C@H](C)[C@H](CN(C)Cc2ccc(C(=O)O)cc2)Oc2ccc(NC(=O)Nc3ccccc3)cc2C1=O	none
C[C@@H]1CN([C@H](C)CO)C(=O)c2cc(NC(=O)NC3CCCCC3)ccc2O[C@@H](C)CCCCO[C@H]1CN(C)C(=O)Nc1ccc(F)cc1	none (no result: T cruzi growth-1)
N#C[C@@H]1[C@H](c2ccc(-c3ccccc3)cc2)[C@H](CO)N1C(=O)Cc1ccccc1	T cruzi growth-1 inconclusive | T cruzi growth-2 102.9 | T cruzi growth-3 inactive | 3T3 cytotox inactive | 3T3 cytotox 2 inactive
O=C(NCC[C@H]1CC[C@H](NC(=O)C2CC2)[C@H](CO)O1)Nc1ccc(C(F)(F)F)cc1	none
C/C=C/c1ccc([C@@H]2[C@H](CO)N(C(=O)C3CC3)[C@H]2CN(CC)C(C)=O)cc1	T cruzi growth-1 100 | T cruzi growth-2 inactive | T cruzi growth-3 inactive | 3T3 cytotox inactive | 3T3 cytotox 2 inactive
O=C(c1cccnc1)N1C[C@H]2[C@@H](c3ccccc31)[C@@H](CO)N2C(=O)C1CCCCC1	none
COc1ccc(S(=O)(=O)Nc2ccc3c(c2)C(=O)N([C@H](C)CO)C[C@@H](C)[C@H](CN(C)S(=O)(=O)c2ccc(Cl)cc2)OCCCC[C@H](C)O3)cc1	none
O=C(C[C@@H]1CC[C@H](NC(=O)C2CCOCC2)[C@H](CO)O1)Nc1ccccc1	none (no result: T cruzi growth-1)
O=C(C[C@H]1CC[C@@H]2[C@H](COC[C@H](O)CN2C(=O)c2ccccn2)O1)N1CCN(c2ccccc2)CC1	none (no result: C diff growth)
C[C@H](CO)N1C[C@H](C)[C@@H](CN(C)Cc2ccc(F)cc2)Oc2ncc(C3=CCCC3)cc2C1=O	none
C[C@@H]1CN([C@@H](C)CO)S(=O)(=O)c2ccc(C#CC(C)(C)O)cc2O[C@H]1CN(C)C(=O)C1CC1	T cruzi growth-1 101.7 (no result: C diff growth) | T cruzi growth-2 inactive | T cruzi growth-3 inactive | 3T3 cytotox inactive | 3T3 cytotox 2 47.2
C[C@@H]1CCCCO[C@H](CN(C)C(=O)Nc2ccc3c(c2)OCO3)[C@@H](C)CN([C@H](C)CO)C(=O)c2cc(NC(=O)C3CCCCC3)ccc2O1	none
O=C(NCC[C@@H]1CC[C@@H](NC(=O)C2CC2)[C@@H](CO)O1)c1ccc(F)cc1	none (no result: T cruzi growth-1, Pf Dd2 inh)
O=C(C1CC1)N1CC(=O)N2[C@H](CO)[C@@H](c3ccc(C#Cc4cccc(F)c4)cc3)[C@H]2C1	none (no result: T cruzi growth-1)
C[C@@H]1CN([C@@H](C)CO)C(=O)c2cc(NC(=O)Nc3ccc(F)cc3)ccc2O[C@@H](C)CCCCO[C@@H]1CN(C)CC1CCCCC1	T cruzi growth-1 117, Pf Dd2 inh inconclusive | T cruzi growth-2 99 | T cruzi growth-3 inactive | 3T3 cytotox inconclusive | 3T3 cytotox 2 103
COCC(=O)Nc1ccc2c(c1)C(=O)N(C)C[C@@H](OC)[C@@H](C)CN(Cc1ccccc1OC)[C@H](C)CO2	none
C[C@@H]1CN([C@@H](C)CO)S(=O)(=O)c2ccc(-c3ccc(F)cc3)cc2O[C@@H]1CN(C)C(=O)Nc1ccccc1F	T cruzi growth-1 98 | T cruzi growth-2 102 | T cruzi growth-3 inactive | 3T3 cytotox inactive | 3T3 cytotox 2 inactive
COc1cccc(NC(=O)N(C)C[C@H]2Oc3cc(-c4ccccc4OC)ccc3S(=O)(=O)N([C@H](C)CO)C[C@H]2C)c1	none (no result: T cruzi growth-1)
C[C@H](CO)N1C[C@H](C)[C@H](CN(C)C(=O)Nc2ccc(F)cc2)OCCCC[C@H](C)Oc2ccc(NC(=O)NC3CCCCC3)cc2C1=O	T cruzi growth-1 102 | T cruzi growth-2 106 | T cruzi growth-3 inactive | 3T3 cytotox inactive | 3T3 cytotox 2 inactive
C[C@H]1CN([C@@H](C)CO)C(=O)c2cccc(NC(=O)c3cnccn3)c2O[C@@H]1CN(C)Cc1ccc(Cl)c(Cl)c1	T cruzi growth-1 109.0 | T cruzi growth-2 inactive | T cruzi growth-3 inactive | 3T3 cytotox inactive | 3T3 cytotox 2 49.7
C[C@H](CO)N1C[C@H](C)[C@@H](CN(C)C(=O)Nc2ccc(C(F)(F)F)cc2)Oc2ccc(NC(=O)Nc3cccc4ccccc34)cc2C1=O	none
COc1ccc(-c2ccc3n(c2=O)C[C@H]2[C@H](CO)[C@@H](C(=O)Nc4ccccc4)N(C)[C@@H]32)cc1	none (no result: T cruzi growth-1)
COc1ccc(C#Cc2cnc3c(c2)C(=O)N([C@H](C)CO)C[C@@H](C)[C@H](CN(C)C(=O)c2ccccc2F)O3)cc1	none
